Structures are written as SMILES. Screen size: about 85,000 compounds; about 35 (0.04%) were called active.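 Rule for the calls: active = viability drop by adding the cancer drug above about 55%, with treated viability meeting a 40% cutoff (limit read from the data); inactive = the rest, inconclusive results apart.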 This excerpt belongs to a sample that is enriched for actives.

By viability is commonly meant a read-out of living cells in per cent, often relative to untreated cells.

The test can be described thus: reversal of MRP1-mediated doxorubicin resistance, primary screen, H69AR cells, doxorubicin co-treatment (AID 602).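 For differential viability (reversal): larger differential means the compound sensitizes cells more to doxorubicin.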 The conditions noted are these: CellTiter-Glo, 72 h, at 10 µM; for differential viability (reversal): stronger effect = higher value. Background: ATP-based viability assays read luminescence as a measure of living cells.
Setting [1] is: H69AR cells + 2 uM doxorubicin, measured here: viability with 2 uM doxorubicin, stronger effect = lower value.
Where [2] appears, read: H69AR cells, measured here: cytotoxicity without doxorubicin.

As to `Cc1ccc(S(=O)(=O)N2CCN(S(=O)(=O)N3CCOCC3)CC2)cc1`, the differential viability (reversal) (H69AR cells + 2 uM doxorubicin) was 3.28% (inactive). Besides, the viability is, setting by setting: under setting [1], 89.8%; under setting [2], 93.1%.

Take `O=C(CCN1C(=O)c2ccccc2C1=O)Nc1cccc(F)c1`: the differential viability (reversal) (H69AR cells + 2 uM doxorubicin) is 0% (inactive). Besides, the viability under setting [1] was 98.2% and the viability under setting [2] stood at 98.2%.

As to `CCN(CC)C(=O)CN(c1cccc(OC)c1)S(=O)(=O)c1ccc(C)cc1`, the differential viability (reversal) (H69AR cells + 2 uM doxorubicin) was -12.4% (inactive). The viability stood at 94.7% under setting [1] and 82.3% under setting [2].

Turning to `CCNCCC(=O)N1c2ccccc2Sc2ccc(NC(=O)OCC)cc21`, the differential viability (reversal) (H69AR cells + 2 uM doxorubicin) was 8.86% (inactive). Further, the viability reads like this: under setting [1], 69.7%; under setting [2], 78.6%.

For the compound `COc1ccc(C(C#N)N2N=C(C)CC2(C)C)cc1` (centres undefined), the differential viability (reversal) (H69AR cells + 2 uM doxorubicin) is 15.2% (inactive). Besides, the viability reads like this: under setting [1], 89.1%; under setting [2], 104%.

Consider `CCCc1nc2scc(-c3ccc(C)cc3)c2c(=O)n1N`, for which the differential viability (reversal) (H69AR cells + 2 uM doxorubicin) is -37.7% (inactive). The viability reads like this: under setting [1], 83.8%; under setting [2], 46.1%.

As for `CC(C)CC(N=C1NC(C)(C)Cc2ccccc21)C(=O)O` (centres undefined), the differential viability (reversal) (H69AR cells + 2 uM doxorubicin) was 9.71% (inactive). The viability under setting [1] was 98.6% and the viability under setting [2] stood at 108%.

As to `CCN(CC)CCNC(=O)CCCCCn1c(=O)[nH]c2cc(C(=O)OC)ccc2c1=O`, the differential viability (reversal) (H69AR cells + 2 uM doxorubicin) is 10.3% (inactive). The viability by setting is: under setting [1], 91.6%; under setting [2], 102%.

For the compound `CCCCC(C(=O)OCC(=O)c1ccc(OC)cc1)N1C(=O)c2ccccc2C1=O` (centres undefined), the differential viability (reversal) (H69AR cells + 2 uM doxorubicin) was -8.79% (inactive). For the same compound, the viability is, setting by setting: under setting [1], 104%; under setting [2], 95%.

In the case of `CCCNC(=O)c1ccccc1NC(=O)CSCc1ccc(OC)cc1`, for the setting “H69AR cells + 2 uM doxorubicin”, the differential viability (reversal) was 16.1% (inactive). For the same compound, the viability is, setting by setting: under setting [1], 67.8%; under setting [2], 83.9%.

For the compound `CCc1ccc2c(c1)C1(NN=C(c3ccccc3)S1)C(=O)N2` (centres undefined), the differential viability (reversal) (H69AR cells + 2 uM doxorubicin) is -18.7% (inactive). Besides, the viability came to 34% under setting [1] and 15.2% under setting [2].

As to `CC(=O)NC1(c2cccc(F)c2)CCN(CC(=O)NC(C)C)CC1`, the differential viability (reversal) (H69AR cells + 2 uM doxorubicin) is -7.86% (inactive). The viability by setting is: under setting [1], 90.6%; under setting [2], 82.8%.

As to `CCn1c(SCC(=O)c2ccc3ccccc3c2)nnc1-c1cccs1`, for the setting “H69AR cells + 2 uM doxorubicin”, the differential viability (reversal) was 5.66% (inactive). Moreover, the viability amounted to 98.1% under setting [1] and 104% under setting [2].

Consider `COC(=O)C1=C(C(=O)OC)C2(OC1c1ccc(Br)cc1)C(=O)c1ccccc1C2=O` (centres undefined), for which the differential viability (reversal) (H69AR cells + 2 uM doxorubicin) was 12.1% (inactive). Further, the viability is 94% under setting [1] and 106% under setting [2].

On to `Cn1c(SCC(=O)C(C)(C)C)nnc1-c1ccccn1`, for which the differential viability (reversal) (H69AR cells + 2 uM doxorubicin) is 3.29% (inactive). Also, the viability was determined as 95% under setting [1] and 98.3% under setting [2].

Take `CCOc1cc(C(=O)Nc2c(C)ccc3nsnc23)cc(OCC)c1OCC`: where the note is “H69AR cells + 2 uM doxorubicin”, the differential viability (reversal) was -5.65% (inactive). Besides, the viability amounted to 84% under setting [1] and 78.3% under setting [2].

As to `COc1ccc(-n2nc(C(=O)NCC(=O)Nc3cccc(C)n3)c3ccccc3c2=O)cc1`, the differential viability (reversal) (H69AR cells + 2 uM doxorubicin) was -0.23% (inactive). In addition, the viability was 74.5% under setting [1] and 74.2% under setting [2].

`CCOc1ccc(Nc2nc(Cc3nnc(SCC(=O)c4ccc(C)cc4)o3)cs2)cc1`: where the note is “H69AR cells + 2 uM doxorubicin”, the differential viability (reversal) was -4.34% (inactive). Moreover, the viability by setting is: under setting [1], 92.9%; under setting [2], 88.6%.

On to `COc1cccc(N(CC(=O)NCCSc2ccccn2)S(C)(=O)=O)c1`, for which, under “H69AR cells + 2 uM doxorubicin”, the differential viability (reversal) was 3.02% (inactive). The viability came to 92.5% under setting [1] and 95.5% under setting [2].

Consider `Cc1cnc(NC(=O)C2CCCC2)s1`, for which the differential viability (reversal) (H69AR cells + 2 uM doxorubicin) is -2.44% (inactive). The viability reads like this: under setting [1], 100%; under setting [2], 97.7%.

As for `O=c1[nH]c2c(c(=O)n1Cc1ccccc1)CCC2`, the differential viability (reversal) (H69AR cells + 2 uM doxorubicin) was 3.8% (inactive). The viability by setting is: under setting [1], 94.9%; under setting [2], 98.7%.

Consider `CC(=O)Nc1ccc(N2C(=O)CCC2=O)cc1C`, for which, where the note is “H69AR cells + 2 uM doxorubicin”, the differential viability (reversal) was -10.5% (inactive). Besides, the viability amounted to 86.7% under setting [1] and 76.2% under setting [2].

In the case of `O=C(NCc1ccco1)C1(c2ccc(Cl)cc2)CCCC1`, the differential viability (reversal) (H69AR cells + 2 uM doxorubicin) is -5.04% (inactive). Further, the viability by setting is: under setting [1], 102%; under setting [2], 96.8%.

Take `COCCn1c(C)cc(C2=NNC(=Nc3ccc(F)cc3)SC2)c1C`: the differential viability (reversal) (H69AR cells + 2 uM doxorubicin) was -17.5% (inactive). In addition, the viability was determined as 106% under setting [1] and 88.2% under setting [2].

As to `COC(=O)C1=C(Nc2ccc(OC)cc2)C=C(C)C(C(=O)OC)C1c1ccc(C)cc1` (centres undefined), the differential viability (reversal) (H69AR cells + 2 uM doxorubicin) is -22.3% (inactive). For the same compound, the viability was found to be 77.8% under setting [1] and 55.6% under setting [2].

As for `CCN(CC)S(=O)(=O)c1cc([N+](=O)[O-])ccc1NNC(=O)Nc1ccccc1`, for the setting “H69AR cells + 2 uM doxorubicin”, the differential viability (reversal) was 0.11% (inactive). The viability is 89.8% under setting [1] and 89.9% under setting [2].

For the compound `COC(=O)c1ccccc1NC(=O)CSc1nnnn1C`, where the note is “H69AR cells + 2 uM doxorubicin”, the differential viability (reversal) was -8.64% (inactive). The viability runs as follows: under setting [1], 104%; under setting [2], 95.3%.

`CC(C)CCOc1ccc(C(=O)C[N+]2(C)CCOCC2)cc1`: where the note is “H69AR cells + 2 uM doxorubicin”, the differential viability (reversal) was 16.9% (inactive). The viability is 86% under setting [1] and 103% under setting [2].

As to `CO/N=C(/CS(=O)(=O)c1ccc(Br)cc1)c1ccc(OC)cc1`, the differential viability (reversal) (H69AR cells + 2 uM doxorubicin) was -26.9% (inactive). Also, the viability worked out at 58.3% under setting [1] and 31.4% under setting [2].

As for `CC1CCN(S(=O)(=O)c2ccc(S(=O)(=O)NCc3ccco3)cc2)CC1`, the differential viability (reversal) (H69AR cells + 2 uM doxorubicin) is -17.8% (inactive). In addition, the viability reads like this: under setting [1], 93.1%; under setting [2], 75.4%.

With `CCCc1nc2sc3c(c2c(=O)n1NC(=O)CCCl)CCCC3`, where the note is “H69AR cells + 2 uM doxorubicin”, the differential viability (reversal) was 11.4% (inactive). For the same compound, the viability was 24.6% under setting [1] and 36% under setting [2].

As to `CCOc1cccc(C(=O)Nc2nnc(-c3cccs3)s2)c1`, the differential viability (reversal) (H69AR cells + 2 uM doxorubicin) is -41.2% (inactive). The viability is 103% under setting [1] and 62.1% under setting [2].

In the case of `C=CCn1c(SCC(=O)c2ccc(Br)cc2)nnc1C(C)NC(=O)Cc1ccc(OC)cc1` (centres undefined), the differential viability (reversal) (H69AR cells + 2 uM doxorubicin) was 22.5% (inactive). Moreover, the viability is 49.3% under setting [1] and 71.8% under setting [2].

`CC(C)(C)c1ccc(C(=O)NNC(=O)Cc2ccccc2)cc1`: the differential viability (reversal) (H69AR cells + 2 uM doxorubicin) is 9.15% (inactive). Further, the viability came out at 85.9% under setting [1] and 95% under setting [2].

As to `COC(=O)CNC(=O)c1ccccc1F`, under “H69AR cells + 2 uM doxorubicin”, the differential viability (reversal) was -4.37% (inactive). Further, the viability by setting is: under setting [1], 89.6%; under setting [2], 85.2%.

As for `CCOC(=O)c1c(N)sc(C(C)=O)c1C`, where the note is “H69AR cells + 2 uM doxorubicin”, the differential viability (reversal) is 11.1% (inactive). Besides, the viability was 81.7% under setting [1] and 92.8% under setting [2].

As to `COc1ccc(CCNS(=O)(=O)c2ccc(Cl)s2)cc1OC`, the differential viability (reversal) (H69AR cells + 2 uM doxorubicin) was 13.7% (inactive). In addition, the viability worked out at 79.3% under setting [1] and 93% under setting [2].

`CCN1C(=O)/C(=C2/Sc3ccc(OC)cc3N2C)SC1=Nc1ccc(C)cc1`: the differential viability (reversal) (H69AR cells + 2 uM doxorubicin) was -4.5% (inactive). Also, the viability under setting [1] came to 70.6% and the viability under setting [2] is 66.1%.
